SARS PLpro yeast: blocks SARS-CoV papain-like protease in a yeast assay | S. cerevisiae expressing SARS-CoV PLpro, growth rescue | Potency, µM (titrated, usually from 32.9 µM), inactives show at the top dose activity, positive = growth rescue, actives largely listed as activators | hit rate 0.19% among 330,000 | AID 485353; calls by dose curve; note: 0% is about no effect; nearly all actives have a fitted effect of over 55% in size
LmPK inh: blocks Leishmania mexicana pyruvate kinase activity | purified LmPK, Kinase-Glo ATP luminescence, 1 h | Q27686 | Potency, µM (highest dose often 57.5 µM), inactives show at the highest dose activity change, negative = inhibition, most hits filed as inhibitors | hit rate 0.37% among 290,000; note: % is set by controls: 0 for no effect and ±100 for the full control effect
Target sequence (Q27686 whole entry, looked up): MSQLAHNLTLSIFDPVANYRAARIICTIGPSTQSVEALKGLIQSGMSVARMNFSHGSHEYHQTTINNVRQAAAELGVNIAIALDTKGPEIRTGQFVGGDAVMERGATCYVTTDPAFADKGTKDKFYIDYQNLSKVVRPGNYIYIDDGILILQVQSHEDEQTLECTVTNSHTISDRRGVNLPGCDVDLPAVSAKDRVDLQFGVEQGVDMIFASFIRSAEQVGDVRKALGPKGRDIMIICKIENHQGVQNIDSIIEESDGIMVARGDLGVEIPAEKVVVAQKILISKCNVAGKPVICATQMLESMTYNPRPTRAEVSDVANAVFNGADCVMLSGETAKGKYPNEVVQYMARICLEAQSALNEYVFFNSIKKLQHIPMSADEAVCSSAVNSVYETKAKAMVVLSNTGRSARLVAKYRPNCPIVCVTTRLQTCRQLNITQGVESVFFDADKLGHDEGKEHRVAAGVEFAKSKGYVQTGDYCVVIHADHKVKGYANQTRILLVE
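Kinase-Glo luminescence read after 1 h RT reaction of 0.1 nM LmPK with 0.5 mM PEP and 0.1 mM ADP. Activity scaled between uninhibited and enzyme-free controls.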
Sm TGR block: S. mansoni TGR enzyme inhibition. Q962Y6. purified TGR, DTNB reduction, TNB absorbance 405 nm. Potency, µM (doses to about 114 µM), for inactives: at the highest dose activity change, negative = inhibition, hits mostly inhibitors. hit rate 3% among 360,000. AID 485364; note: % is set by controls: 0 for no effect and ±100 for the full control effect; nearly all actives have a fitted effect of over 60% in size
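Kinetic colorimetric format: TGR-catalysed, NADPH-driven DTNB reduction monitored via TNB absorbance. Enzyme dispensed at 20 nM; compound exposure 15 min at room temperature before reaction start.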
NS1 function inh: blocks influenza NS1 protein function; Potency, µM (doses to about 46.1 µM), inactives show at the highest dose activity, positive = more growth; hit rate 0.4% among 270,000; calls by dose curve; note: actives are rising curves; nearly all actives have a fitted effect of over 50% in size
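OD600 was taken as the measure of yeast growth restored by compound in an NS1-expressing S. cerevisiae strain. Cells had been washed out of glucose medium and diluted 1:100 into galactose -URA medium, pH 6.0.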
RE007 growth inh: less growth of the S. pombe RE007 Vpr strain. S. pombe RE007 Vpr strain, BacTiter-Glo ATP luminescence, 24 h. Potency, µM (doses to about 92.2 µM), for inactives: top-dose activity change, negative = less growth, most hits filed as inhibitors. hit rate 0.21% among 360,000. AID 651644; active = well fitted falling curve with a large enough effect; inconclusive = small, poorly fitted or top-dose-only effect; inactive = no such curve, though single readings can be large or run the other way; note: % is set by controls: 0 for no effect and ±100 for the full control effect; nearly all actives have a fitted effect of over 50% in size
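Fission yeast strain RE007, carrying one chromosomally integrated HIV-1 vpr copy, was seeded at OD 0.01 in PMG+AL medium with 23 nL pinned compound. After 24 h at 30 °C and 99% humidity, viability was read by BacTiter-Glo luminescence.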
Tb PYK inh: blocks Trypanosoma brucei pyruvate kinase. Q57TT1. TbPYK enzyme, Kinase-Glo Plus ATP luminescence, 45 min. Potency, µM (highest dose often 76.8 µM), inactives show at the highest dose activity, negative = inhibition, actives largely listed as inhibitors. hit rate 0.12% among 410,000. AID 624173; note: % is set by controls: 0 for no effect and ±100 for the full control effect; nearly all actives have a fitted effect of over 50% in size
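Quantitative HTS: titrated library compounds versus trypanosomal pyruvate kinase in TEA buffer (pH 7.2) containing KCl, MgCl2, BSA and Tween-20. Reactions were initiated with ADP, 130 uM final. Kinase-Glo Plus luminescence was read after 45 min at RT.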
* = called active by the depositor; ? = inconclusive; . = no result shown; [ ] = another dose, or the depositor's remark. Hits are enriched below; roughly 3.3% of the tested compounds scored in any of these assays. Unless noted, calls come from the whole dose curve; as a rule, active = well fitted curve in the direction sought with a large enough effect; inconclusive = small, poorly fitted or top-dose-only effect, or another doubt; inactive = no such curve, though single readings can be large; an effect the other way counts as inactive or inconclusive. Potency is the fitted concentration of half-maximal effect.

SMILES	SARS PLpro yeast	LmPK inh	Sm TGR block	NS1 function inh	RE007 growth inh	Tb PYK inh
C1C[C@@H]2CN(CCCN3CCOCC3)[C@@H](C1)O2	.	.	.	-3%	.	.
CCC(C(=O)NC(=O)NC(C)=O)c1ccccc1 (stereo not drawn)	.	.	.	.	.	-9%
O=C(CCn1c(=O)oc2ccccc21)N1CCC2(CC1)OCCO2	5%	6%	5%	-3%	0%	16µM*
O=S(=O)(O)CCCc1cccc2ccccc12	.	.	.	0%	.	.
CCOC(=O)c1c(/C=N/Nc2ccccc2)c2sc(C)cc2n1C	-16%	.	22µM*	.	.	.
CCN1CCN(C(=O)C2COc3ccccc3O2)CC1 (stereo not drawn)	0%	-6%	22µM*	8%	6%	5%
CCCOc1ccc2cc(-c3ccccn3)c(=O)oc2c1	-33%	10µM*	5%	-8%	?	?
O=C(Nc1ccc2oc(-c3cccnc3)nc2c1)c1ccc(-c2ccc(OC(F)(F)F)cc2)o1	.	.	8.9µM*	.	.	-8%
COc1ccc(NC(=O)c2ocnc2C)cc1OC	-6%	-12%	2%	5%	4%	-3%
O=C(O)/C=C/C(=O)NNC(=O)c1ccccc1Br	1%	2%	3.5µM*	-7%	1%	-15%
CCOC(=O)c1ccc(N2C(=O)CC(N3CCC(O)(c4ccc(Br)cc4)CC3)C2=O)cc1 (stereo not drawn)	-33%	1%	50µM*	-170%	-6%	-9%
O=[N+]([O-])c1nn(-c2ccc3c(c2)OCCO3)n(O)c1=Nc1ccccc1	-50%	0%	-6%	-14%	8%	-14%
CCCc1nc(Cl)c(C#N)c2c1CCCC2	12%	-9%	25µM*	5%	9%	-1%
Cc1nn(CCc2n[nH]c(=S)n2-c2ccc(F)cc2)c(C)c1[N+](=O)[O-]	3%	?	-7%	2%	5%	10µM*
CN(C)c1ccc(/C=C2/C(=O)NC(=O)N(CCc3ccc(F)cc3)C2=O)cc1	-9%	-1%	?	-16%	17%	-11%
Nc1ccc2nc(-c3ccc(Cl)cc3)[nH]c2c1	-27%	-2%	-2%	-10%	-28%	0%
Clc1ccccc1CNCCCSc1nnnn1-c1ccccc1	.	.	0%	.	.	-3%
Cc1ccc(Oc2c(C(N)=O)cc([N+](=O)[O-])cc2[N+](=O)[O-])cc1	12%	-2%	11µM*	-15%	11%	-3%
Cn1c2ccccc2c2ccc3c(c21)C(=O)C=CC3=O	.	.	.	.	-5%	22µM*
CCOC(=O)c1c(NC(C)=O)sc2c(O)cccc12	-5%	17%	3%[11.4 µM]	-14%	1%[3.69 µM]	.
Cc1ccc2c(c1)c1c(n2C)-c2[nH]ncc2CC1	-69%	4%	-16%	-5%	20µM*	0%
O=C(N/N=C/c1sc(=O)n(Cc2ccc(Br)cc2)c1Cl)c1ccco1	-7%	13%	45µM*	11%	-11%	-6%
COc1cccc(C(=O)/C=C/Nc2cccc(O)c2)c1	-11%	14µM*	-1%	-70%	-12%	?
CCN(C(=O)Cn1nnc2sc3c(c2c1=O)CCC(C(C)(C)C)C3)c1cccc(C)c1 (stereo not drawn)	.	.	2%	.	.	-6%
Cc1cc(N2CCN(C(=O)c3ccco3)CC2)nc(-c2ccccc2)n1	-20%	3%	45µM*	-14%	-18%	1%
SMILES	SARS PLpro yeast	LmPK inh	Sm TGR block	NS1 function inh	RE007 growth inh	Tb PYK inh
O=C(CN1CCOCC1)Nc1ccc(Br)cc1C(=O)c1ccccc1	10%	-2%	-1%	-18%	13%	2%
CCN1C(=O)c2cccc3cccc1c23	-3%	1%	11µM*	-48%	-2%	-6%
O=C1C(Nc2cccc(O)c2)=C(N2CCCCC2)C(=O)c2ccccc21	-2%	-3%	10µM*	-4%	-28%	-23%
CCN1CCN(c2oc(-c3ccc(COc4ccc(C)cc4)o3)nc2C#N)CC1	.	.	1%	.	.	-4%
COCCn1c(C)cc(O)c(C(c2ccccc2Cl)N2CCCCC2)c1=O (stereo not drawn)	.	.	28µM*	.	.	5%
COc1ccc2c(c1)n([O-])c1c([n+]2=O)CCC1	1%	0%	40µM*	0%	5%	5%
Cc1ncc(CN2CCCC(C(=O)Nc3ccc(-c4ccco4)cc3)C2)cn1 (stereo not drawn)	4%	-11%	45µM*	10%	-6%	-9%
COc1ccc(NC(=O)C2Cc3ccccc3CN2C(=O)c2ccco2)cc1 (stereo not drawn)	0%	-7%	?	-2%	-18%	-2%
CCOc1ccc(CNCc2c(C(=O)O)c(C)n(Cc3ccc(C)cc3)c2C)cc1	.	.	0%	.	.	-1%
CCc1ccc2[nH]c(=O)c(CN(Cc3ccccc3)Cc3nnnn3Cc3ccco3)cc2c1	1%	2%	?	-45%	1%	-7%
CC(=O)N1CCOc2cc(S(=O)(=O)Nc3c(C)cccc3C(C)C)c(Cl)cc21	-4%	.	79µM*	.	.	-10%
O=C(Nc1ccc(OC(F)(F)F)cc1)C1CCN(S(=O)(=O)c2ccc3[nH]c(=O)ccc3c2)CC1	.	.	-3%	.	.	-1%
CCC(=O)N1CCc2cc(CNS(=O)(=O)c3ccc(CC(C)C)cc3)ccc21	.	.	9%	.	.	2%
COc1ccc2cc(CN(Cc3ccco3)C(=S)NCC3CCCO3)c(=O)[nH]c2c1 (stereo not drawn)	1%	-11%	-27%[57.1 µM]	4%	-12%	-5%
O=S(=O)(C/C(=C/CO)S(=O)(=O)c1ccccc1)c1ccccc1	5%	1%	4.5µM*	14%	-6%	-1%
O=C(O)Cn1c(=O)oc2cc(S(=O)(=O)N3CCOCC3)ccc21	.	.	.	8%	.	.
CCC(C(=O)NC1CCCC1)N(C(=O)Cn1nnc(-c2ccc(C)o2)n1)C(C)(C)C (stereo not drawn)	5%	2%	-36%	-1%	-10%	-17%
Cc1cc(N)ncc1[N+](=O)[O-]	.	.	.	.	-6%	-6%
O=S(=O)(c1ccccc1)c1ccc(C(F)(F)F)cn1	3%	0%	14µM*	-4%	7%	-6%
Cc1nn(CCc2n[nH]c(=S)n2-c2ccc(F)c(Cl)c2)c(C)c1[N+](=O)[O-]	-2%	?	19%	.	-9%	6.3µM*
O=C(c1ccc2nc(-c3ccco3)c(-c3ccco3)nc2c1)N1CCN(c2ncccn2)CC1	-7%	1%	10µM*	2%	16%	-12%
